G9a block: inhibitors of human histone lysine methyltransferase G9a; Q96KQ7; actives 8.8% (n = 350,000); G9a H3K9 monomethylation, AlphaScreen, 2 h; Potency, µM (highest dose often 102 µM), actives largely listed as inhibitors; note: nearly all actives have a fitted effect of over 75% in size
Target sequence (Q96KQ7 913-1193 limits assumed): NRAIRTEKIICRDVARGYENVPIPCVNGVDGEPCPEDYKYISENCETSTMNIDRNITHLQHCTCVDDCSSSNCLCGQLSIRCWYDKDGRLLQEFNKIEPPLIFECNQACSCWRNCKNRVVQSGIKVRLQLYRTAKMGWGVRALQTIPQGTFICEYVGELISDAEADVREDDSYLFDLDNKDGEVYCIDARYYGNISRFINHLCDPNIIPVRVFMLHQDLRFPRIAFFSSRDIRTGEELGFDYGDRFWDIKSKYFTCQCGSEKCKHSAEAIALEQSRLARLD
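Methyltransferase reactions run at room temperature for 2 h (20 nM enzyme, 500 nM biotin-H3K9 peptide, 20 uM SAM) after a 15 min compound preincubation; product detected by AlphaScreen beads and anti-H3K9me1 antibody.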
BAZ2B inh: blocks human BAZ2B | actives 4.4% (n = 360,000) | Potency, µM (doses to about 114 µM), hits mostly inhibitors | AID 504333 | Q9UIF8 | AlphaScreen BAZ2B-H3K14Ac peptide displacement; note: nearly all actives have a fitted effect of over 60% in size
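BAZ2B (50 nM) with biotin-H3(5-23)K14Ac peptide (50 nM) in PBS pH 7.4, 0.01% Tween-20, preformed 30 min, then compound 30 min at room temperature; top concentration 110uM. AlphaScreen streptavidin donor/nickel chelate acceptor beads (10 ug/mL final), 20 min dark, signal read.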
HP1b chromo inh: blocks HP1-beta chromodomain binding to methylated histone tails; AlphaScreen HP1-beta / biotin-H3K9me3 peptide binding; Potency, µM (doses to about 114 µM), usual class: inhibitors; actives 0.56% (n = 390,000); AID 540317; note: nearly all actives have a fitted effect of over 70% in size
Target sequence (P83916 whole entry, looked up): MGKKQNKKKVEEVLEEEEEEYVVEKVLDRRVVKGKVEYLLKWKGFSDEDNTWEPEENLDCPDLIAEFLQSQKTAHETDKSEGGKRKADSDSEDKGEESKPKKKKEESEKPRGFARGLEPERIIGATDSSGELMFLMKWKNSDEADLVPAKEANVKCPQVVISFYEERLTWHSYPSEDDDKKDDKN
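Compound inhibition of the preformed complex between 50 nM HP1-beta and 50 nM biotinylated H3K9me3 peptide was read by AlphaScreen. Buffer was PBS pH 7.4 with 0.01% Tween-20. Incubations ran 30 min at room temperature, with 10 ug/mL donor/acceptor beads.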
L3MBTL1 inh: L3MBTL1 (human) inhibition; actives 0.66% (n = 230,000); Potency, µM (series often up to 57.1 µM), actives largely listed as inhibitors; Q9Y468; AlphaScreen L3MBTL1–H3K9me1 peptide binding; note: nearly all actives have a fitted effect of over 60% in size
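First, the protein-peptide complex forms for 30 min at room temperature (L3MBTL1 50 nM, biotinylated H3K9me1 peptide 75 nM). Next, compounds are pin-transferred and incubated 30 min. Finally, AlphaScreen beads are added and read after 30 min.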
JMJD2A Tudor inh: inhibitors of human JMJD2A Tudor domain; O75164; AlphaScreen JMJD2A-Tudor / H3K4me3 peptide binding; Potency, µM (series often up to 114 µM), actives largely listed as inhibitors; actives 4.4% (n = 390,000); note: nearly all actives have a fitted effect of over 50% in size
A number is an active result; i = inactive; ? = inconclusive; nt = no result shown; [ ] = another dose, or the depositor's remark. Shown are actives, neighbours in structure and some others; about 11% of the full set was active somewhere. Calls come from the whole dose curve; as a rule, active = well fitted inhibition curve with a large enough effect; inconclusive = small, poorly fitted or top-dose-only effect; inactive = no such curve, though single readings can be large or run the other way.

SMILES	G9a block	BAZ2B inh	HP1b chromo inh	L3MBTL1 inh	JMJD2A Tudor inh
CN1CCc2cc(NC(=O)Nc3cccnc3)ccc21	i[12.7 µM]	nt	nt	nt	nt
COc1ccc(OC)c(N)c1	31.6µM	50.1µM	?	i	?
Clc1cccc(-c2ccc(C3Nc4cccc5cccc(c45)N3)o2)c1	nt	nt	?	i	40µM
COc1ccc(N=Nc2ccc(N)nc2N)cc1	28.2µM	39.8µM	?	i	39.8µM
COc1ccc(CNC(=O)Cn2ccc3cc(S(=O)(=O)N4CCCCCC4)ccc32)cc1OC	i	i	i	nt	i
COc1ccc(NC(=S)N2CCN(C/C=C/c3ccccc3)CC2)cc1OC	nt	?	i	i	i
COc1ccc(-c2cnc(N)n2CC2CCCO2)cc1 (stereo not given)	i	i	i	i	?
Cc1ccc(-n2ncc3c(NC4CCCCCC4)ncnc32)cc1	i	i	i	nt	i
N[C@H](C(=O)O)c1cccc(O)c1	i	nt	nt	nt	nt
COc1cccc2[nH]c(C(=O)NN)c(N)c12	50µM	?	i	i	?
Cn1c(SCC(=O)N/N=C/c2ccco2)nc2ccccc21	i	i	i	i	i
COc1cc(O)c(C(=O)/C=C/c2ccc(OC)c(O)c2)c(OC)c1	i[2.33 µM]	nt	nt	nt	nt
Cc1nn(-c2ccccc2)c(C)c1/C=N/Nc1nc2ccccc2[nH]1	?	?	?	i	56µM
CCOCCOC(=O)c1[nH]c2c(c1C)C(=O)CC(c1ccc(OC)c(OC)c1)C2 (stereo not given)	i	i	i	nt	i
CCNC(=O)CC1SC(=Nc2cccc3ccccc23)N(C)C1=O (stereo not given)	50.1µM	i	i	i	i
O=S(=O)(c1cccc(Cl)c1)c1nnn2c1nc(NC1CCCC1)c1sccc12	i	i	i	nt	i
COc1ccc(NC(=O)CSc2ncc3c(n2)-c2ccccc2N(Cc2ccc(C)cc2)S3(=O)=O)cc1Cl	i	i	i	nt	i
CCN(Cc1ccccc1)Cc1c(F)cccc1F	?	nt	?	i	20µM
NC(=NCCC[C@H](N)C(=O)O)NO	i[12.7 µM]	nt	nt	nt	nt
COc1cc(C2C(C#N)=C(N)OC3=C2C(=O)CC(C)(C)C3)ccc1OCCN1CCOCC1 (stereo not given)	50.1µM	i	i	i	i
O=c1c2c3c(sc2nc(NCCO)n1CCc1ccccc1)CCCCC3	56.2µM	?	?	i	?
Cc1ccc(C(=O)NC(=S)Nn2cnnc2)cc1	10µM	i	i	i	i
COc1ccc(N2CC(C(=O)OCC(=O)c3ccc(C)cc3)CC2=O)cc1 (stereo not given)	nt	i	i	i	i
CC(C)N(Cc1cn[nH]c1-c1ccc(-c2ccccc2)cc1)Cc1nccn1C	?	56µM	?	i	56µM
COc1cc(CNn2c(C)n[nH]c2=S)cc(Cl)c1OCC(=O)NC(C)(C)C	nt	i	i	i	56µM
SMILES	G9a block	BAZ2B inh	HP1b chromo inh	L3MBTL1 inh	JMJD2A Tudor inh
COc1cc(OC)cc(-n2c(=O)c3ccccc3n(Cc3ccccc3C#N)c2=O)c1	i	?	i	nt	i
CC(C)CC(=O)NC(=S)Nc1cccc(NC(=O)c2ccccc2Cl)c1	7.94µM	i	i	nt	?
COC(=O)c1c(NC(=O)c2nc3nc(C)cc(C(F)F)n3n2)sc2c1CCC2	i	i	i	i	i
O=C(O)C/C=C(\NC(=O)OCc1ccccc1)C(=O)OCc1ccccc1	50.1µM	nt	i	nt	i
CCN(CC)c1ccc(/C=C/c2nc3ccccc3s2)cc1	i	i	nt	i	nt
C=CCNC(=S)Nc1cc(C)ccn1	1.58µM	i	i	nt	i
COC(=O)C1=C(C)N(CCc2c[nH]c3ccc(OC)cc23)C(=O)C1	?	i	i	?	i
CCOC(=O)c1c(=O)n(O)c2ccc(OC)cc2[n+]1[O-]	50µM	?	i	nt	50µM
Cc1cc(S(=O)(=O)Nc2c(C(=O)O)[nH]c3ccccc23)ccc1F	?	i	i	i	i
Cc1nc(NC(=O)c2ccc(Cl)cc2)sc1-c1csc(Nc2cccc(F)c2)n1	50µM	i	nt	i	nt
CCCCOc1cccc(C(=O)N(Cc2sccc2C)C2CCS(=O)(=O)C2)c1 (stereo not given)	i	i	i	nt	i
N#CC1=C(N)C2=CCCC[C@H]2[C@H](c2cccc(F)c2)C1(C#N)C#N	i	i	i	i	i
COc1ccc(-c2nn(-c3ccccc3)cc2/C=C2/SC(=S)N(Cc3ccco3)C2=O)c(C)c1	i	i	i	i	?
CC[C@]12c3[nH]c4cc(-c5ccco5)ccc4c3CCN1C(=O)[C@@H](CC(=O)NCc1cccc(C(F)(F)F)c1)C[C@@H]2C(=O)N1CCN(C(=O)c2ccco2)CC1	nt	nt	i	i	i
COc1ccc(C)cc1NC(=O)c1cc(S(=O)(=O)N2CCCCC2)c[nH]1	i	i	i	nt	i
Cc1oc(-c2ccc(C(F)(F)F)cc2)nc1CN(Cc1ccccn1)C[C@@H]1CCC(=O)N1	?	?	i	i	i
Cn1c(=O)cc(OCCCC(=O)Nc2ccc(F)cc2)c2ccccc21	i	i	i	nt	i
COc1ccc(NC(=O)/C=C/c2cc(Br)ccc2OC)cc1	i	i	i	i	i
NS(=O)(=O)c1ccc(N/N=C/c2ccc(C(=O)O)cc2)c([N+](=O)[O-])c1	nt	?	i	i	i
Cc1ccc(CNS(=O)(=O)c2ccc3[nH]c4c(c3c2)CCCC4)cc1	?	i	i	nt	?
O=C(Nc1ccc(Br)cc1)C1CCCN1S(=O)(=O)c1ccc(F)cc1 (stereo not given)	i	i	i	nt	i
N#C/C(=C/c1ccco1)C(N)=S	nt	?	i	?	i
Cc1ccc(C)c(NC(=O)C2CCN(S(=O)(=O)c3c(C)noc3/C=C/c3cccs3)CC2)c1	?	nt	i	nt	i
Clc1ccc(OCCCn2ccnc2)c(Br)c1	3.5µM	32µM	16µM	i	5.6µM
O=S(=O)(NC1CCC(CNS(=O)(=O)c2c(F)cccc2F)CC1)c1ccc2c(c1)OCCO2 (stereo not given)	i[12.7 µM]	i	nt	i	nt
SMILES	G9a block	BAZ2B inh	HP1b chromo inh	L3MBTL1 inh	JMJD2A Tudor inh
Fc1ccccc1/C=N/n1cnnc1	i	i	i	i	i
CCOC(=O)c1cc(C)n(CC2CCC(C(=O)Nc3ccc(Cl)cc3)CC2)c1C (stereo not given)	?	i	i	nt	i
Cc1nn(-c2ccccc2)c(Cl)c1/C=N/Nc1nc2ccccc2n1C	50µM	i	i	i	i
Cc1ccccc1C(c1c(C)n(C)n(-c2ccccc2)c1=O)c1c(C)n(C)n(-c2ccccc2)c1=O	i	i	i	nt	i
CCN(CC(F)(F)C(F)F)S(=O)(=O)c1ccc(NC(=O)OC)cc1	i	i	?	i	20µM
Cc1ccc(S(=O)(=O)N(C)/N=C2/C(=O)N(CC(=O)O)c3ccccc32)cc1	14.1µM	i	i	nt	?
CCOC(=O)C1CCN(Cc2cc(C(C)C)c(O)c(C(C)C)c2)CC1	i	i	i	i	i
